Source: PubChem (several laboratories)
Rows were chosen to be rich in hits. Some 4.6% of all compounds tested hit in one or more screens of this group.
PfHsp90 yeast 2 – growth inhibition of PfHsp90-expressing yeast, primary screen, antimalarial PfHsp90 inhibitor project, S. cerevisiae, BacTiter-Glo luminescence, single point, set 2; BacTiter-Glo ATP, 48 h; yeast lacking PDR1 and PDR3 efflux regulators; inhibition, % at 9.4 µM; actives 0.32% (n = 310,000);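 active = every replicate shows inhibition above about 80%, whatever the replicate mean, limit read from the data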;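 note: 0% = DMSO neutral controls and 100% = 20 µM radicicol positive controls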
NLRP3 yeast inh – NALP3 inflammasome inhibitors in reconstituted yeast, primary screen, luminescence, uHTS | Yeast reconstituted NLRP3/ASC/caspase-1, beta-gal luminescence, 24 h | inhibition, % at 10 µM | actives 0.39% (n = 330,000);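 active = inhibition of 50% or more; inactive = inhibition below 50%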;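 note: plate controls were induced DMSO wells for no effect and uninduced yeast grown without galactose for full effect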
TIM10 inh – growth inhibitors of isogenic TIM10 control yeast, primary screen, counter-screen for tim10-1 yeast inhibitor project, luminescence, uHTS. actives 1.4% (n = 330,000). inhibition, % at 10 µM. AID 463195, 2010. S. cerevisiae TIM10 strain growth, BacTiter-Glo luminescence, 24 h;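 active = inhibition of 40% or more at the single tested concentration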;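 note: wild-type TIM10 isogenic control strain grown at permissive 25 °C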
SKKanGAS inh – S. pyogenes SKKanGAS growth inhibitors in kanamycin, primary screen, streptokinase expression inhibitor project, SKKanGAS strain, BacTiter-Glo luminescence. inhibition, % at 7.5 µM. 6 h. actives 1.3% (n = 300,000);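 active = mean replicate score, as percent of positive control median, at least 50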;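 note: strain carries kanamycin resistance gene driven by streptokinase promoter and grows in 40 µg/ml kanamycin; loss of luminescence reflects streptokinase promoter inhibition or plain growth inhibition; 0% = median of DMSO wells and 100% = positive control at its reference dose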
tim10-1 inh – growth inhibitors of tim10-1 mutant yeast, primary screen, luminescence, uHTS; AID 463190, 2010; S. cerevisiae tim10-1 ts strain growth, BacTiter-Glo, 24 h; actives 2.2% (n = 330,000); inhibition, % at 20 µM;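 active = inhibition of at least 40%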;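 note: mutant grown at 25 °C; 0% = DMSO wells with yeast and 100% = wells holding no yeast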
tim23-1 inh – growth inhibitors of tim23-1 mutant yeast, primary screen, luminescence, uHTS | actives 1.3% (n = 330,000) | S. cerevisiae tim23-1 growth, BacTiter-Glo luminescence, 24 h | AID 463212, 2010 | inhibition, % at 20 µM;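 active = growth inhibition of the mutant yeast at or above 50%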;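 note: temperature-sensitive mutant grown at 25 °C; plate controls were DMSO-treated mutant yeast for no effect and medium wells lacking yeast for full effect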
tim10-1 confirm – growth inhibitors of tim10-1 mutant yeast, confirmation, single concentration, luminescence, S. cerevisiae. shares compounds with tim10-1 inh. S. cerevisiae tim10-1 ts strain growth, BacTiter-Glo, 24 h. inhibition, % at 20 µM. actives 56% (n = 7,400). AID 463213, 2010;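 active = inhibition of yeast growth at or above a set limit in either of two repeat tests at 20 µM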;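 note: tim10-1 mutant grown at permissive 25 °C to find synthetic lethal compounds; 0% = DMSO yeast wells and 100% = medium wells without yeast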
* marks the source's active call; other numbers are inactive results; · = no result shown.

SMILES	PfHsp90 yeast 2	NLRP3 yeast inh	TIM10 inh	SKKanGAS inh	tim10-1 inh	tim23-1 inh	tim10-1 confirm
O=C(Cc1cccc(C(F)(F)F)c1)OCC(=O)N1CCN(S(=O)(=O)c2ccc(Cl)cc2)CC1	42	8	8	17	47*	18	15
Cc1cccc(C(=O)Nc2ccccc2C(=O)OCC(=O)Nc2ccc(C#N)cc2)c1	8	8	38	11	43*	20	11
O=C(NCCCNc1ccc(C(F)(F)F)cc1[N+](=O)[O-])c1ccc(Cl)cc1	12	38	-4	17	46*	9	-2
CCc1nc(Nc2ccccc2OC)c2oc3ccccc3c2n1	-15	-9	16	-2	42*	36	17
COc1cccc(N=C(N)N)c1	·	-6	2	1	12	2	·
COC(=O)C1=C(C)N=c2s/c(=C3\C(=O)Nc4ccccc43)c(=O)n2C1c1ccccc1 (configuration not stated)	·	36	18	13	40*	39	8
CCN(CC)CCN(C(=O)c1cc2ccccc2cc1OC)c1nc2ccc(F)cc2s1	4	31	25	6	57*	43	14
CC(C)(C)C1CCc2c(sc(NC(=O)CSc3ncn[nH]3)c2C#N)C1 (configuration not stated)	7	21	23	-2	40*	38	12
Fc1ccccc1NC(=S)NCCc1ccccc1	3	25	15	6	33	18	·
COCc1c(Br)c(C)nc2sc3c(=O)[nH]nnc3c12	-21	9	-13	-1	25	27	·
CCc1c(C)nc(SCC(=O)CC(=O)OC(C)C)c(C#N)c1C	·	15	27	3	44*	42	31
COc1ccc2c(c1)C=C([C@@H]1C[C@H]3CN(c4ccccc4)C(=O)[C@]34CCCN14)CO2	8	13	10	-20	17	6	·
COc1ccc2nc(N3CCC(C)CC3)c(C#N)cc2c1	2	5	3	-5	46*	21	9
Cc1cccc(OCCn2nnc3ccccc32)c1C	14	37	4	0	13	21	·
CCOC(=O)C1CCCN(c2nc3ccccc3nc2NS(=O)(=O)c2ccc(C)cc2)C1 (configuration not stated)	7	21	29	·	17	48	·
Cc1[nH]c2ccccc2c1N=Nc1cc(C(=O)O)cc(C(=O)O)c1	·	23	-8	-6	-3	4	·
Cc1ccccc1CNC(=O)Cc1ccccc1[N+](=O)[O-]	36	12	-2	-1	10	16	·
COc1ccc(N(CC(=O)Nc2ccc(C)c(C)c2)S(=O)(=O)c2c(C)noc2C)cc1	15	-8	13	1	45*	44	8
O=C(Nc1ccc2c(c1)OCO2)Nc1cnccn1	-13	10	-11	4	-4	11	·
CC(C)CNC(=O)/C(C#N)=C1\N=C(NC(=O)c2ccco2)c2ccccc21	12	12	27	0	47*	38	-3
COc1ccc(/C=C/C(=O)N2CCCc3ccccc32)cc1	-16	19	23	-1	47*	37	22
O=C(O)c1cc2c(cc1NC(=O)C1CCCC1)OCCO2	-9	4	9	·	-5	0	·
c1ccc(Nc2nc(-c3ccccn3)cs2)cc1	-8	35	34	100*	46*	33	23
O=C(COc1ccccc1)Nc1ccc(S(=O)(=O)N2CCCC2)cc1	-18	18	28	-5	41*	27	31
O=C1CN(C(=O)c2c(F)cccc2F)C(c2ccc(F)cc2)c2cc(Br)ccc2N1 (configuration not stated)	12	-6	7	-1	41*	26	29*
SMILES	PfHsp90 yeast 2	NLRP3 yeast inh	TIM10 inh	SKKanGAS inh	tim10-1 inh	tim23-1 inh	tim10-1 confirm
CCn1c(=O)n(CC)c2cc(N3CCCC3)c(NC(=O)c3cc(Br)ccc3OC)cc21	·	9	4	65*	44*	40	-3
COc1ccc(Nc2nc(N)c(C(=O)c3ccc(OC)cc3)s2)cc1	-42	16	20	12	44*	37	0
O=C(Nc1nnc(C2=COCCO2)o1)c1cccc([N+](=O)[O-])c1	32	7	12	1	-15	-3	·
COc1ccc(C(=O)O/N=C(/C)c2cccs2)cc1	73	45	6	48	23	48	·
Cc1ccc(N(CC2CO2)S(=O)(=O)c2ccc([N+](=O)[O-])cc2)cc1 (configuration not stated)	-5	22	10	5	6	15	·
O=C(Nc1nc2ccccc2[nH]1)c1ccc(F)cc1	·	18	13	-5	9	8	·
CCn1c(NCc2cccs2)nc2ccccc21	-10	13	-1	-1	2	10	·
C=CC[C@@H]1Cc2c(Br)ccc(Br)c2[C@@H](CC=C)N1	9	9	-2	10	41*	29	28
CCOC(=O)N1CCN(C(=O)c2ccc(NC(C)=O)cc2)CC1	-7	11	-8	-2	-7	11	·
CN(Cc1ccccc1)S(=O)(=O)c1ccc2c(c1)OCCO2	12	28	36	8	42*	41	24
O=C(c1ccc(N2C(=O)c3ccccc3C2=O)cc1)N1CCCCC1	-2	7	13	-3	-3	16	·
Cc1cc(SCC(=O)N/N=C/c2ccco2)nc2ccccc12	18	6	3	0	40*	28	15
CC(=O)NCCc1ccc(S(=O)(=O)Nc2ccc3c(c2)OCCO3)cc1	-9	24	10	2	20	-3	·
c1ccc(-c2cc(-c3nc4ccccc4[nH]3)c3ccccc3n2)cc1	-2	30	22	7	51*	40	38*
CCc1nc(Nc2cc(OC)ccc2OC)c2oc3ccccc3c2n1	-5	18	20	-10	6	5	·
CC1=C(C(=O)OCc2ccc([N+](=O)[O-])cc2)N2C(=O)C(NC(=O)Cc3ccccc3)C2SC1 (configuration not stated)	11	5	3	-3	8	19	·
CC(=O)N1CCC(N(CCN2CCOCC2)C(=S)Nc2ccc(C)c(C)c2)CC1	-17	5	-22	-7	4	10	·
